Mcl1 Bid PPI = Mcl-1/Bid interaction inhibition; 220,000 compounds, 0.97% hits; AID 1021; TR-FRET Mcl-1/Bid-Dy647 peptide binding, 1536-well; inhibition, % at 21.7 µM;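 active = compounds that cut the binding signal by more than half at the single screening dose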;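 note: His-tagged Mcl-1 with europium anti-His antibody binding Bid BH3 peptide; 0% = Mcl-1 plus peptide wells and 100% = peptide-only wells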
Target sequence (Q07820 whole entry, looked up): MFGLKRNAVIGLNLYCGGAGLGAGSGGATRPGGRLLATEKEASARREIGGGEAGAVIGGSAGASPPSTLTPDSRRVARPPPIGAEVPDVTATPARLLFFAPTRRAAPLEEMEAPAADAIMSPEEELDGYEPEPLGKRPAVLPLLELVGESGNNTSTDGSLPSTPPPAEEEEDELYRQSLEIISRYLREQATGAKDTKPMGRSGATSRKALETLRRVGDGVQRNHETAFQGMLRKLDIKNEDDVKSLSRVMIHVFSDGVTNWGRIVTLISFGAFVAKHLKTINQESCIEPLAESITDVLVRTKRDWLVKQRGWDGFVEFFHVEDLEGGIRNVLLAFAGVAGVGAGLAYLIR
14-3-3 Bad PPI = disrupts binding of bovine 14-3-3 zeta to phospho-Bad peptide | P63103 | TR-FRET 14-3-3zeta/Dy647-pBad peptide displacement, 1 h | inhibition, % at 21.7 µM | 220,000 compounds, 0.71% hits | AID 781;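 active = inhibition above about 70%, limit read from the data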;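 note: 0% = full 14-3-3 plus peptide FRET controls and 100% = background without 14-3-3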
Mcl1 Noxa PPI = Mcl-1/Noxa interaction inhibition. Q07820. TR-FRET Mcl-1/Noxa peptide binding, 2 h. AID 1022. 220,000 compounds, 1.5% hits. inhibition, % at 21.7 µM;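 active = compounds that cut the protein-peptide binding signal by more than 50% relative to plate controls in a single-dose test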;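 note: His-tagged Mcl-1 with rhodamine Noxa BH3 peptide and terbium anti-His antibody; 0% = Mcl-1 plus Noxa peptide wells and 100% = peptide-only wells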
MCL1 BIM primary = inhibitors of human MCL1 binding to BIM-BH3 peptide; GST-MCL1 / FITC-Bim-BH3 fluorescence polarization; 320,000 compounds, 0.68% hits; AID 2057; inhibition, % at 10.9 µM; Q07820;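 active = inhibition above the mean inhibition of all tested compounds plus 3 SD, set per campaign, cut at about 40% in these data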;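 note: 0% = DMSO wells and 100% = unlabeled Bim-BH3 peptide control; higher means more loss of mP so more displacement of Bim peptide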
Bim-Mcl-1 = human Bim-Mcl-1 interaction inhibition | Q07820 | Bead-based flow cytometry, Bim peptide-Mcl-1 binding | 190,000 compounds, 0.1% hits | inhibition, % at 10 µM; in the data active = inhibition above about 40%;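 note: 0% = no compound tracer wells and 100% = peptide blocker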
The depositor's hits bear a star; nt = no result given. A selection: hits, their analogues and other compounds. The true share with any hit is near 2.5%.

SMILES	Mcl1 Bid PPI	14-3-3 Bad PPI	Mcl1 Noxa PPI	MCL1 BIM primary	Bim-Mcl-1
Cc1ccc(-c2nc(N3CCOCC3)sc2C(=O)N2CCCCC2)cc1	98.0*	12.6	12.8	5.3	-3.0
CCCc1cc2c(=O)c(-c3nc4ccccc4s3)c(COCC(=O)O)oc2cc1O	2.3	-13.7	72.9*	nt	1.0
O=C(NCc1ccco1)c1ccc2nc3sc4c(c3c(=O)n2c1)CCCC4	2.2	6.2	67.8*	9.0	8.0
O=C(Nc1ccccc1)C1CC(=O)N(Cc2ccccc2)C1 (stereo not given)	nt	nt	nt	-19.4	nt
COc1ccc(NC(=O)Cc2ccccc2)cn1	-33.4	-5.2	10.8	40.4*	1.0
Oc1cccc(Nc2ccccc2)c1	nt	nt	nt	18.3	nt
Cc1cc2c(c(=O)n1Cc1ccco1)C(c1cccnc1)C(C#N)=C(N)O2 (stereo not given)	-89.0	-7.2	-0.4	45.3*	0.0
COc1ccc(CCNC(=O)CCC(=O)N2CC(C)Oc3ccc(Cl)cc32)cc1OC (stereo not given)	nt	nt	nt	5.3	nt
O=C(/C(=N/N=C/c1ccc(O)c(O)c1)c1ccccc1)c1ccccc1	-26.4	-7.5	50.5*	15.7	-12.0
CCOC(=O)N1CCC(NC(=O)C2CCN(S(=O)(=O)c3c(C)noc3C)CC2)CC1	55.2*	3.8	-6.7	10.4	-1.0
Cc1cc(C)cc(-c2nnc(SCC(=O)c3ccc4c(c3)OCCO4)o2)c1	-3.0	11.4	-10.9	-3.5	-1.0
CC(=O)N1CCN(c2ccc(N)cc2)CC1	nt	nt	nt	-0.9	nt
NC(=O)c1ccccc1NS(=O)(=O)c1ccc(F)cc1	13.5	9.6	8.2	1.7	-3.0
CCC(=O)Nc1ccc(C(=O)CN2C(=O)NC3(CCCCCC3)C2=O)cc1	nt	nt	nt	-3.7	nt
COCC(=O)N(C)c1nnc(-c2ccccn2)s1	-10.3	-3.0	-11.1	3.6	-1.0
COC(=O)CCC(=O)OC1(C)C(=O)C2=CN(Cc3ccc4c(c3)OCO4)C(c3ccc(OC)cc3)=CC2=C(Br)C1=O (stereo not given)	nt	nt	nt	5.8	nt
Cc1[nH]c2ccccc2c1/C=N\NC(=O)CNc1ccc2c(c1)OCO2	-15.6	-15.6	55.8*	-3.4	1.0
CCN(CC)C(=O)CSc1nnc2nnc3cc(C)ccc3n12	-12.1	-1.2	-2.8	32.0	nt
O=C1c2ccccc2C(=O)C1c1nccc2ccccc12	35.2	59.5	57.5*	14.9	1.0
COc1cccc2cc(C(=O)NNC(=O)c3ccc(Br)cc3)c(=O)oc12	28.0	59.4	63.5*	2.1	1.0
COc1cc(/C=C2\SC(=O)N(Cc3ccc(Cl)cc3)C2=O)cc([N+](=O)[O-])c1O	90.5*	96.4*	91.7*	nt	0.0
O=C(c1ccco1)N1CCN(C(c2ccccc2Cl)c2nnnn2Cc2ccco2)CC1 (stereo not given)	-33.5	79.2*	1.4	-7.3	-3.0
CC[C@H]1CN2CCc3cc(OC)c(OC)cc3C2C[C@@H]1C[C@H]1NCCc2cc(OC)c(OC)cc21 (stereo not given in full)	nt	nt	nt	0.5	nt
COc1ccc(OC2OC3COC(c4ccco4)OC3C(O)C2NC(C)=O)cc1 (stereo not given)	-2.2	-6.0	1.1	2.6	0.0
Cc1ccc(S(=O)(=O)Nc2ccnc3ccccc23)cc1	62.9*	10.9	-1.7	5.4	0.0
SMILES	Mcl1 Bid PPI	14-3-3 Bad PPI	Mcl1 Noxa PPI	MCL1 BIM primary	Bim-Mcl-1
CC(=O)Cc1cc(O)c2ccccc2c1OC(=O)c1ccc(Br)cc1	96.2*	-17.2	24.0	10.0	nt
O=C(NNS(=O)(=O)c1ccccc1)c1csc(-c2cccnc2)n1	-16.7	-4.2	10.2	-0.1	nt
OCCNCCCCSc1ccc(Cl)cc1	17.3	41.6	27.3	-3.4	-3.0
CC(C)=CCOc1ccc2ccc(=O)oc2c1	-3.6	10.0	-10.6	1.1	0.0
COc1ccc(-c2c(=O)n(OCc3ccccn3)c3ccccc3[n+]2[O-])cc1OC	-20.5	-1.2	53.8*	-2.1	-4.0
O=C1c2ccccc2C(=O)N1CN(C(=O)COc1ccc(Cl)cc1Cl)c1cccc(F)c1	-13.4	-2.0	6.1	-3.2	92.0*
CC(=O)Nc1ccc(C2=NNC(=NCC3CCCO3)SC2)cc1 (stereo not given)	3.4	-18.2	60.6*	1.6	1.0

Screens as filed in PubChem.
